Screens (PubChem)
ELG1 genotoxic = genotoxicity induction in ELG1-luciferase HEK293T cells; Potency, µM (series often up to 46 µM), without a hit: top-dose activity change, positive = activation, actives largely listed as activators; 330,000 tested, 1.3% active; HEK293T ELG1-luciferase reporter, luminescence, 16 h; further: % of control where 0% means no effect; nearly all actives have a fitted effect of over 60% in size
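Screening used a luciferase reporter fused to human ELG1 in HEK293T cells. Luminescence was read on a CCD plate imager after 16 hr exposure and 30 min ONE-Glo incubation.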
SMN2 splice enh = SMN2 splice variant enhancement; 210,000 tested, 2.8% active; HEK293 SMN2-luciferase splicing reporter, luminescence, 30-36 h; Potency, µM (titrated, usually from 46.1 µM), inactives show at the highest dose activity change, positive = activation, hits mostly activators; further: % of control where 0% means no effect; nearly all actives have a fitted effect of over 55% in size
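HEK293 cells carry an SMN2 […]–luciferase reporter in which exon 7 inclusion puts luciferase in frame. Cells were plated 10-12 h before compound addition, then incubated 30-36 h at 37C. ONE-Glo luminescence was read; sodium butyrate at 4.5 mM final served as control.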
KinaseGlo FLuc = Kinase-Glo luciferase inhibition (counter-screen); 200,000 tested, 0.28% active; Kinase-Glo luciferase, ATP luminescence, 8 min; Q27757; AID 1379; Potency, µM (top dose mostly 38.3 µM), for the others: at the highest dose activity change, negative = inhibition, hits mostly inhibitors; further: on the % scale 0 is the no-effect control and ±100 the full control effect; nearly all actives have a fitted effect of over 60% in size
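Recombinant Kinase-Glo luciferase, 10 uM ATP (linear range), luciferin; imidazole pH 7.2 / KCl / MgCl2 / Tween / BSA buffer; 8 min RT; luminescence.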
FLuc counter = counter-screen for miR-21 project: firefly luciferase inhibitors or activators. purified FLuc, Km substrates, luminescence inhibition. AID 588342. 360,000 tested, 6.9% active. P08659. Potency, µM (series often up to 57.5 µM), for inactives: at the highest dose activity change, negative = inhibition, most hits filed as inhibitors;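 further: plate controls were vehicle for no effect and reference inhibitor for full effect; nearly all actives have a fitted effect of over 55% in size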
Target sequence (P08659 whole entry, looked up): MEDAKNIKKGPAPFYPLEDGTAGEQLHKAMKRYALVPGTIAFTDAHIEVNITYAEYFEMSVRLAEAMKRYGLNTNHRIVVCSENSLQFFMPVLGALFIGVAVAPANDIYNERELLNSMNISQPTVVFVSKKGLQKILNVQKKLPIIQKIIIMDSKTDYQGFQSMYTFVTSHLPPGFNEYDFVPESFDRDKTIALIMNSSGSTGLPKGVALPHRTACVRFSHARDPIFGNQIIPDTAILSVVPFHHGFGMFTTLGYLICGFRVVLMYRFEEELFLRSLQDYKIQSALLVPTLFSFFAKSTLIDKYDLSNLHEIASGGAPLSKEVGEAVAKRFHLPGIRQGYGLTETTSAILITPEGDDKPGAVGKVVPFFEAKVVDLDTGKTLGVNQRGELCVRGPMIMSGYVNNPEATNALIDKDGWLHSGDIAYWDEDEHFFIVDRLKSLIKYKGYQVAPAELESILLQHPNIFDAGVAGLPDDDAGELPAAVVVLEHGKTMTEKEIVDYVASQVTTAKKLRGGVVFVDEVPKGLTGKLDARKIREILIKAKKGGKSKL
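Biochemical qHTS of compounds, final roughly 60 µM downward over six points, against 10 nM purified firefly luciferase using Km concentrations of substrates (10 uM D-luciferin, 10 uM ATP) in Tris acetate pH 7.5 buffer; luminescence output.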
NPC1 prom act = activators of NPC1 promoter; Huh7 NPC1 promoter luciferase reporter, 24 h; Potency, µM (titrated, usually from 9.22 µM), for inactives: top-dose activation, hits mostly activators; 320,000 tested, 2.4% active; further: % of control where 0% means no effect; nearly all actives have a fitted effect of over 60% in size
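Stably transfected Huh7 (NPC1 promoter→luciferase), 1500 cells/well in Opti-MEM + 10% FBS, 2 h settle, then compound 24 h at 37 °C. Luminescence after 10 min with Amplite reagent.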
Rab9 prom act = Rab9 promoter activation | Potency, µM (series often up to 9.22 µM), without a hit: top-dose activation, negative = inhibition, actives largely listed as activators | AID 485297 | Huh7 Rab9 promoter-luciferase reporter, luminescence, 24 h | 320,000 tested, 2.8% active; further: % of control where 0% means no effect; nearly all actives have a fitted effect of over 60% in size
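Promoter activation is measured as luciferase luminescence in Huh7 cells stably transfected with a Rab9 promoter–luciferase construct, following 24 h compound exposure at 37 °C and 10 min reagent incubation at ambient temperature.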
Numbers without * were called inactive; ? = inconclusive; nt = not tested or not shown; [ ] = another dose, or the depositor's remark. The list is not random: actives were taken first. Their share in the collection is about 7.3%. The call rests on the fitted dose curve; in most records, active means well fitted curve in the direction sought with a large enough effect; inconclusive means small, poorly fitted or top-dose-only effect, or another doubt; inactive means no such curve, though single readings can be large; an effect the other way counts as inactive or inconclusive. Potency means the concentration at half of the fitted maximal effect.

SMILES	ELG1 genotoxic	SMN2 splice enh	KinaseGlo FLuc	FLuc counter	NPC1 prom act	Rab9 prom act
Cc1ccc(NC(=O)c2cc3ccccc3o2)cc1Cl	?	nt	nt	3.38µM*	3.98µM*	3.16µM*
CS(=O)(=O)c1ccc2nc(NC(=O)Cc3ccccc3)sc2c1	2.8%	nt	nt	-5.7%	-1.0%	13.5%
COc1ccc(-c2cc(C(C)=O)c(C)n2CCC(=O)Nc2ccc(C(F)(F)F)cc2)cc1	nt	nt	nt	-9.0%	nt	nt
CCOC(=O)C1CCN(Cc2nnnn2CCc2ccccc2)CC1	?	nt	-3.6%	?	3.98µM*	1.58µM*
COc1ccccc1C(=O)ON=C1c2ccccc2-c2ccccc21	-7.6%	-13.0%	2.8%	21.3µM*	4.3%	-5.1%
CC(=O)Nc1c(C)nn(-c2ccccc2)c1N1CCC(C(=O)Nc2ccccc2C(F)(F)F)CC1	nt	nt	nt	-11.7%	nt	nt
C[C@H](CCC(=O)O)[C@H]1CC[C@@H]2[C@H]3CC[C@H]4C[C@@H](O)CC[C@@]4(C)[C@H]3CC[C@]21C	nt	7.9%[20.6 µM]	-1.8%[17.1 µM]	nt	nt	nt
Cc1ccc(CNC(=O)Cn2nc(N3CCN(c4ccccc4)CC3)ccc2=O)cc1	nt	nt	nt	-14.2%	nt	nt
COc1ccc(C(C(C(=O)c2ccco2)N2CCOCC2)N2CCOCC2)cc1 (configuration not stated)	2.0%	-2.0%	-3.3%	13.5µM*	0.2%	-6.9%
O=C(Nc1ccc(N2CCCCC2)c(Cl)c1)c1cccnc1	?	12.6µM*	-1.2%	12µM*	2.82µM*	2.82µM*
CC(=O)/C(C#N)=C1\NC(=O)C(Cc2ccc(C)c(C)c2)S1 (configuration not stated)	-1.5%	?	-1.1%	21.3µM*	9.9%	11.4%
COc1cccc(-c2nn3c(-c4cccc(C)c4)nnc3s2)c1	12.4%	2.8%	11.2%	19µM*	-8.6%	7.8%
Cc1cccc(-c2nc(S(=O)(=O)c3ccc(Cl)cc3)c(N3CCCCCC3)o2)c1	nt	-2.2%	nt	0.1%	nt	nt
O=C(/C=C/c1c[nH]c2ccccc12)c1ccccc1	16.4µM*	10µM*	-1.1%	5.36µM*	3.16µM*	3.55µM*
CCCOc1ccc(-c2nnc(-c3ccncc3)o2)cc1	2.06µM*	?	-12.4%	4.78µM*	3.55µM*	?
C/C(=N\Nc1nc2c(s1)CCCC2)c1ccc(Cl)cc1	?	-21.9%	-0.3%	19µM*	-1.7%	18.9%
CC(=O)c1cccc(OCc2cc(C(=O)N3C[C@@H](C)O[C@@H](C)C3)no2)c1	?	nt	nt	15.1µM*	?	?
Cc1ccc2nc(-c3ccc(NC(=O)CN(c4ccccc4C)S(C)(=O)=O)cc3)sc2c1	?	11.2µM*	4.2%	2.39µM*	?	3.16µM*
Nc1nc(-c2ccc3c(c2)OCCO3)c(CC(=O)O)s1	-0.9%	nt	nt	?	-3.4%	11.4%
S=C(Nc1ccc2[nH]ccc2c1)NC1CCCCC1	10.9%	nt	nt	13.5µM*	2.51µM*	2.51µM*
CC(=O)CSc1ccc(-c2nc3cc(C)c(C)cc3[nH]2)cn1	0.3%	nt	-1.2%	-2.1%	-9.9%	-4.9%
COc1cccc2cc(-c3nc(-c4ccc(Cl)cc4)cs3)c(=O)oc12	nt	nt	nt	5.4%	nt	nt
Cc1ccc(Cl)cc1N(C)C(=O)c1cc2ccc3cccnc3c2[nH]1	nt	nt	nt	-11.5%	nt	nt
O=C(CCS(=O)(=O)c1ccccc1)N1CCN(c2ccccc2F)CC1	8.2µM*	nt	nt	10.7µM*	1.78µM*	1.26µM*
Cc1cccc(C2c3[nH]c4ccccc4c3CCN2Cc2cccn2-c2ncccn2)c1 (configuration not stated)	-6.4%	20µM*	0.0%	-19.5%	1.4%	?
SMILES	ELG1 genotoxic	SMN2 splice enh	KinaseGlo FLuc	FLuc counter	NPC1 prom act	Rab9 prom act
COc1ccc(F)cc1S(=O)(=O)NCCc1csc2nc(-c3cccc(C)c3)nn12	nt	nt	nt	-2.2%	nt	nt
CC(=O)c1ccc(NC(=O)c2sc3nc(C)c(C)c(C)c3c2N)cc1	3.66µM*	nt	nt	0.477µM*	0.562µM*	0.794µM*
Cc1ccc(CCNC(=O)c2ccc3nc(N4CCC(C)CC4)sc3c2)cc1	nt	0.1%	nt	-14.1%	nt	nt
CC(CNC(=O)c1ccc(Cn2c(SCc3ccccc3)nc3cccnc32)cc1)c1ccccc1 (configuration not stated)	nt	nt	nt	4.78µM*	nt	nt
Cc1nc2ccccn2c(=O)c1NC(=O)c1ccc(C(F)(F)F)cc1	nt	nt	nt	0.6%	nt	nt
O=C(CSc1ccc(F)cc1)Nc1ccccc1N1CCOCC1	-3.4%	nt	nt	3.6%	-5.6%	-3.7%
O=C1c2ccccc2NC(c2ccccc2)N1/N=C/c1ccccc1 (configuration not stated)	19.9%	25.1µM*	-3.0%	?	2.51µM*	2.51µM*
Cc1noc(C(=O)Nc2ccc3c(c2)OCO3)c1Cl	?	?	-11.7%	19µM*	?	3.98µM*
CCc1nnc2c(Nc3cccc(F)c3)nc3ccc(C(=O)c4ccccc4)cc3n12	nt	-2.5%	nt	-1.6%	nt	nt
O=C(NNC(=O)c1ccccc1Cl)c1cccs1	7.1%	27.6%	-2.8%	-14.5%	14.6%	21.8%
COCc1nnc(NC(=O)c2sc3ccccc3c2Cl)s1	?	7.7%	-5.0%	5.36µM*	?	?
CN(C)/N=C/c1ccc(OS(=O)(=O)c2ccccc2)cc1	8.2µM*	nt	-9.8%	21.3µM*	3.55µM*	2.82µM*
Cc1cccc2c1[nH]c1nc(N/N=C\c3ccco3)nnc12	3.3%	-1.0%	-0.2%	-11.7%	10.9%	13.7%
COc1ccc(NC(=O)c2cc3c(s2)-c2c(C)cccc2OC3)c(OC)c1	nt	-5.7%	nt	-9.7%	nt	nt
Cc1ccc(NC(=O)n2ncc3c(C)cccc32)cc1F	?	nt	nt	1.51µM*	?	0.794µM*
O=C(c1cc2ccccc2oc1=O)N1CCN(c2ncccn2)CC1	18.4µM*	2.0%	-3.5%	21.3µM*	19.3%	?
CCOc1ccc(NC(=S)NCc2nc3ccccc3[nH]2)cc1	6.4%	11.0%	-0.3%	-9.5%	-1.7%	-3.1%
O=C1CNC(=O)/C(=C\c2ccc(F)cc2)N1	0.2%	nt	nt	1.6%	4.0%	1.2%
Cc1ccc(NC(=O)CSc2nnc(-c3cc4occc4n3C)n2-c2ccccc2C)c(C)c1	nt	nt	nt	-11.6%	nt	nt
Cc1ccc(S(=O)(=O)NC(=O)Nc2ncn[nH]2)cc1	nt	-3.2%[9.22 µM]	-2.9%[7.66 µM]	nt	nt	nt
c1ccc(-n2nnnc2SCc2cn3ccccc3n2)cc1	-3.7%	9.2%	-1.9%	-3.2%	6.9%	8.2%
O=C(NC1=NCCS1)c1ccccc1	15.7%	nt	nt	-17.6%	20.9%	23.5%
CCOc1ccc(NC(=O)CCC(=O)Nc2nnc(CC)s2)cc1	15.8%	nt	nt	-0.9%	19.0%	-0.8%
Clc1ccc2nc(N3CCCCC3)[nH]c2c1	2.06µM*	14.1µM*	-20.1%	4.78µM*	1.58µM*	1.41µM*
COc1ccccc1N(C)S(=O)(=O)c1ccc(C(=O)NNC(=O)c2ccccc2O)cc1	0.7%	nt	nt	-1.5%	-5.3%	-26.1%
